KDM5B inh – inhibitors of human KDM5B histone demethylase; KDM5B demethylase, FDH-coupled NADH fluorescence (FDH is formaldehyde dehydrogenase); Potency, µM (titrated, usually from 57.7 µM), usual class: inhibitors; 2.6% of 220,000 active; AID 1347165; also: potency is read from the fitted curve at half-maximal effect; 0% is about no effect; nearly all actives have a fitted effect of over 70% in size
Target sequence (Q9UGL1 whole entry, looked up): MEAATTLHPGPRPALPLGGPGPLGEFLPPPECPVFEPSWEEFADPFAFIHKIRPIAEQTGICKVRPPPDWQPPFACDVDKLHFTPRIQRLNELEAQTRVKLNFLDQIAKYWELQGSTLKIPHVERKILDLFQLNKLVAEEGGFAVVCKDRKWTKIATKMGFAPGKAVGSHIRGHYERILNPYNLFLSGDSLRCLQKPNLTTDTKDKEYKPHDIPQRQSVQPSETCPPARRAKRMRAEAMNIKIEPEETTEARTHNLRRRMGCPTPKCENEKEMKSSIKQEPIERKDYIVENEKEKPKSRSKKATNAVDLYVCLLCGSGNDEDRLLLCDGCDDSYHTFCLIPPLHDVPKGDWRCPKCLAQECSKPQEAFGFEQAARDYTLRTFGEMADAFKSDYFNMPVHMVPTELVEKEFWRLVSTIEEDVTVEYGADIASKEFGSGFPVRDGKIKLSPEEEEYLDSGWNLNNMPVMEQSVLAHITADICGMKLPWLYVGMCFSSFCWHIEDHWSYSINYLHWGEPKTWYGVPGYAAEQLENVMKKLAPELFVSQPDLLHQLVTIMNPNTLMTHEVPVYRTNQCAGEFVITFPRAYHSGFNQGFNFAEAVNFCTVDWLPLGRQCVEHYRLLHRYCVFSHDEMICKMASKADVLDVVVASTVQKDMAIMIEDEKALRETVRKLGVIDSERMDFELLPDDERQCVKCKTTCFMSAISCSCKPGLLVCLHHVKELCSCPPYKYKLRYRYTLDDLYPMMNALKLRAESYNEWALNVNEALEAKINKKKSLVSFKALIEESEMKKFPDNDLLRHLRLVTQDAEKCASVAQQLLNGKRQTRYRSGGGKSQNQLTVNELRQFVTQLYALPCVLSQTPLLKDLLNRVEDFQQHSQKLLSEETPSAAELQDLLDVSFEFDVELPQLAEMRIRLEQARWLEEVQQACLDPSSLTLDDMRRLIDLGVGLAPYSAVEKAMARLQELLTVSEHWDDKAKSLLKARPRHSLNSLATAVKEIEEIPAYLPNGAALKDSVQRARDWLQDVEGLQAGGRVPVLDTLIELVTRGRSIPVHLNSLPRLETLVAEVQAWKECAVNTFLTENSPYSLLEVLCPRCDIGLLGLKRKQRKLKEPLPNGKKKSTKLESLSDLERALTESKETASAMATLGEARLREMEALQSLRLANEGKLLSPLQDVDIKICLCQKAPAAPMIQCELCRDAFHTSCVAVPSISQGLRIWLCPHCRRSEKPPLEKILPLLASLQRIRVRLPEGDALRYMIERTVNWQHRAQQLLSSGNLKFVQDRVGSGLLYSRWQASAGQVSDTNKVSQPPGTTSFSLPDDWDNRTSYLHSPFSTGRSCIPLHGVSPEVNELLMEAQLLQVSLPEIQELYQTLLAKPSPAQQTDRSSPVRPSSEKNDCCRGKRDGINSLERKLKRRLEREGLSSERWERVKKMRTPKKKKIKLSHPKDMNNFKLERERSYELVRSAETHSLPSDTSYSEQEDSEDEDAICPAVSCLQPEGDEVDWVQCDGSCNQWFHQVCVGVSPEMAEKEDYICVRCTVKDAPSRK
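qHTS format, multiple compound concentrations. Buffer 50 mM HEPES pH 7.5/0.01% Tween-20; 200 nM KDM5BΔAP final; 10 min compound preincubation; substrate-mix levels 12.5 µM peptide, 25 µM α-KG, 0.25 mM NAD⁺; 30 min RT; ΔRFU.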
SNCA viab count – reduces viability of HEK-293 SNCA reporter cells | HEK-293-SNCA-luc viability, GF-AFC fluorescence, 24 h | Potency, µM (doses to about 57.1 µM), inactives show at the top dose activity change, negative = cytotoxicity, actives largely listed as cytotoxic | 0.12% of 150,000 active;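 also: potency is read from the fitted curve at half-maximal effect; 0% = DMSO-treated cells and -100% = medium-only wells without cells; nearly all actives have a fitted effect of over 30% in size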
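HEK-293-SNCA-luc cells (1500/well) plated 24 h, then exposed 24 h to a dilution series; GF-AFC added 30 min at 37C, fluorescence 405/540 nm; normalised to medium-only and DMSO wells, Hill fit.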
SNCA expr inhib – reduces expression of the alpha-synuclein gene. 0.17% of 140,000 active. HEK-293 SNCA-luciferase knock-in, luminescence, 24 h. Potency, µM (highest dose often 57.2 µM), for the others: at the highest dose activity change, negative = inhibition, actives largely listed as inhibitors;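 also: potency is read from the fitted curve at half-maximal effect; plate controls were DMSO cells for no effect and cell-free wells for full effect; nearly all actives have a fitted effect of over 45% in size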
IP6K1 inh – blocks human inositol hexakisphosphate kinase 1; 0.81% of 140,000 active; activity change, % (series mostly up to about 58 µM); IP6K1 kinase, ADP-Glo luminescence, 2 h; hits give low values; Q92551; in the data active = activity change below about -25%; also: % is scaled to controls: 0 for no effect and ±100 for the full control effect
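ADP-Glo luminescence measures ADP made by human IP6K1 during a 2 h RT reaction with ATP/IP6 (mix at 1.3 mM/130 uM); top library doses 57.5 and 19.1 uM final.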
Numbers without * were called inactive; i = inactive; u = inconclusive; x = no result shown; [ ] = another dose, or the depositor's remark. Most compounds without a hit are left out; they make up all but 3% or so of the library. Unless noted, calls follow the shape of the dose curve; as a rule, active = well fitted curve in the direction sought with a large enough effect; inconclusive = small, poorly fitted or top-dose-only effect, or another doubt; inactive = no such curve, though single readings can be large; an effect the other way counts as inactive or inconclusive.

SMILES | KDM5B inh | SNCA viab count | SNCA expr inhib | IP6K1 inh
Cc1ccc(C)c(-n2nc(-c3c(C)nc4scc(CC(=O)NCc5ccco5)n4c3=O)cc2C)c1 | 20µM* | 8.91µM* | u | -4.0
Cc1ccc2nc(CO[C@H]3CN(c4ccc(C#N)cn4)C[C@H]3F)[nH]c2c1 | 17.8µM* | 0.0%[87.6 µM] | -13.4%[87.6 µM] | -19.7
Cc1nn2c(=O)cc(CN3CCN(c4ncccn4)CC3)nc2s1 | i | x | x | x
Cc1nn2c(c1-c1ccccc1Oc1ccccc1)N(Cc1ccc(C(=O)O)s1)CCC2 | u | u | 12.6µM* | 7.6
CC(=O)Nc1ccc(CN2CCC[C@H]2c2nc(-c3ccnc(NS(C)(=O)=O)c3)no2)cc1 | u | 2.9% | 26.0% | 12.1
Cc1ccc(-c2ccc3nnc(CNC(=O)c4c(F)cccc4F)n3n2)cc1 | 25.1µM* | -12.9% | -16.0% | 2.1
CCNc1c(NC(=O)NCC(C)C)c(=O)oc2ccccc12 | i | x | x | x
COc1ccc(-c2cc3c(=O)n(CCNC(=O)c4cccc(N(C)C)c4)ccn3n2)cc1 | 35.5µM* | u | 46.1% | -12.9
COC(=O)CNC(=O)c1nc(-c2ccc(Cl)cc2)c2ccccn12 | 20µM* | u | 42.7%[87.6 µM] | 4.2
CCC(CC)CN1CC2(CCN(C(=O)c3cn4cccnc4n3)CC2)OC1=O | 31.6µM* | 4.5% | -12.7% | 11.1
COc1cc(NC(=O)Cn2nc(-c3ccccc3)c3c(c2=O)CCCC3)cc(OC)c1 | i | x | x | x
CCCCCCCCCCCC(=O)Nc1cccc(C)c1C | i | x | x | x
COc1cc(F)ccc1-c1cc(C(=O)NCc2cnn(C)c2)c2c(c1)N(C)CCO2 | 39.8µM* | -14.7%[87.6 µM] | 22.9%[87.6 µM] | -22.4
CN(C)N1C(=O)CC(c2ccc(Cl)cc2Cl)C2=C1CC(C)(C)CC2=O (stereo not drawn) | i | x | x | x
O=C(Nc1ccccc1Cl)c1ccc2ccccc2n1 | i | x | x | x
COCC1CN(C2CCC2)CC12CCN(C(=O)COc1ccc(F)cc1)CC2 (stereo not drawn) | 10µM* | -20.0% | -9.6% | 5.2
CC(C)NC(=O)N[C@H]1C[C@H]2C(=O)NC[C@@H](CCC(=O)N3CCN(c4ccccn4)CC3)N2C1 | 25.1µM* | -3.2% | 2.2% | 0.5
O=C(NCc1cccc(F)c1)N1CCc2nc3cc(-c4ccccc4)[nH]n3c(=O)c2C1 | 12.6µM* | 16.6% | u | 12.3
CCN(CC)c1ccc(Nc2nc(-c3sc(NC(=O)c4ccccc4)nc3C)cs2)cc1 | i | x | x | x
CC(C)n1nc(OC(C)(C)C(=O)Nc2cccnc2)c2cc(CN3CCOCC3)ccc21 | u | 5.4%[87.6 µM] | -1.6%[87.6 µM] | -3.5
CC(=O)N1C[C@@H]2CCCN3CCC[C@@H]([C@H]23)[C@H]1CCCC(=O)NCCN1CCCCC1 | 22.4µM* | 16.6% | -7.7% | -6.8
CC(C)c1nc(CNC(=O)c2ccc(NC3CCCCC3)nc2)no1 | 22.4µM* | -25.0% | -8.3% | 16.0
COc1cccc(-c2nc3cnccn3c2NCCC(=O)N2CCN(C(C)C)CC2)c1 | 28.2µM* | u | 1.6% | 5.9
O=C(NCCC1=CCCCC1)c1cccnc1N1CC2CC(C1)[C@H]1CCCC(=O)N1C2 (stereo partly drawn) | 28.2µM* | -22.6% | -14.8% | 13.9
CCC1CCCCN1C(=O)Cn1nc(-c2ccc(C)cc2)c2ccccc2c1=O (stereo not drawn) | i | x | x | x
SMILES | KDM5B inh | SNCA viab count | SNCA expr inhib | IP6K1 inh
CC(C)NC(=O)c1ccc(-c2nnc3ccc(NC(=O)C4CCC4)cn23)cc1 | 25.1µM* | -6.9% | 11.3% | -5.3
COc1ccc(Nc2ccnc(N3CCC(C(=O)NCC(F)(F)F)CC3)n2)cc1 | x | -5.4%[12.5 µM] | -2.7% | -0.8
Fc1ccc(CCNc2cc(Cl)nc3ccnn23)cc1 | i | -5.2%[87.6 µM] | 11.8%[87.6 µM] | 15.0
Cn1c(=O)c2nc(SCCC(=O)O)n(Cc3ccccc3)c2n(C)c1=O | i | x | x | x
Cc1cccc(Cn2cc3c(=O)n(CC(=O)Nc4ccc(C)c(F)c4)nc-3c3cc(F)ccc32)c1 | i | -13.8% | 22.4µM* | 5.5
Cc1ccc2c(C(=O)N3CCOCC3)cnn2c1 | 31.6µM* | 1.8%[87.6 µM] | 48.3%[87.6 µM] | -11.2
CCCCCC(=O)N1CCC(=O)N(CC)C[C@H]2COc3ccccc3[C@H]21 | x | x | x | -3.2
COCCNC(=O)c1nc(-c2cccnc2)c2ccccn12 | i | -6.9%[87.6 µM] | -3.2%[87.6 µM] | 18.5
O=C(Cc1ccccc1F)N1CCN(c2nnc3ccc(Cl)cn23)CC1 | u | -7.1% | -0.7% | 40.3
COCCN1CCC2(C1)CN(C)c1ccc(C(=O)NCCOc3ccccc3)cc12 (stereo not drawn) | u | 7.5%[87.6 µM] | 97.1%[87.6 µM] | 16.1
Cc1ccc(OCC(=O)Nc2ccc3oc(-c4ccccc4)nc3c2)c(-n2cnnc2)c1 | i | x | x | x
COc1ccc(CC2CN(C(=O)c3ccnc(N)c3)CCO2)cc1 (stereo not drawn) | 25.1µM* | 3.9% | 2.3% | 5.8
COc1ccccc1-c1cnc(Nc2ccc(CN3CCN(C)CC3)cc2)c2c1CCO2 | 35.5µM* | -17.5%[87.6 µM] | 10.9%[87.6 µM] | -2.0
O=C1CC(c2noc(-c3ccc4c(c3)OCO4)n2)CN1c1ccc(F)cc1 (stereo not drawn) | 28.2µM* | u | 2.7% | -7.3
COc1ccc(CNC(=O)CN2C(=O)C(C)=C(c3ccc(C)c(C)c3)S2(=O)=O)c(OC)c1 | i | x | x | x
Cc1ccc2c(C(=O)NCc3ccccc3Cl)cc(NC(=O)C(C)C)cc2n1 | 14.1µM* | 8.4% | 1.2% | 11.1
CC(C)C(=O)NC(C)C(=O)N1CCN(c2ccccn2)CC1 (stereo not drawn) | u | 2.6% | -24.6% | 30.3
COc1cc(-c2onc(C)c2C(=O)NCCCCc2ccccc2)cc(OC)c1OC | 25.1µM* | -1.1% | -1.4% | -4.1
COc1ccc(C(=O)N[C@H]2CO[C@H]3[C@@H]2OC[C@@H]3Nc2nccc(-c3cccs3)n2)cc1 | u | u | 21.7% | -8.5
CCCCCC(=O)Nc1nc2c(s1)C[C@@H]1[C@](C)(CO)[C@H](O)CC[C@@]1(C)[C@@H]2CC(=O)N[C@H](C)c1ccccc1 | i | -20.1% | 1.6% | -1.7
O=c1[nH]nc(SCc2nc(-c3ccccc3Cl)no2)n2nc(-c3ccco3)cc12 | i | x | x | x
Cn1cnc2c1c(=O)n(CC(=O)N1CCC1)c(=O)n2C | i | x | x | x
O=C(NC1CCN(c2cc(-c3cccs3)[nH]n2)C1)c1ccccc1Br (stereo not drawn) | 25.1µM* | -10.0% | 10.0% | -3.3
CN(c1ccccc1)c1cc(=O)c2ccnc(N3CCOCC3)c2o1 | i | -5.9%[87.6 µM] | 19.6%[87.6 µM] | -20.6
COc1ccccc1CC(=O)NCc1nnc2cc(-c3nc(C)no3)ccn12 | u | -3.0% | 15.8% | 14.6
SMILES | KDM5B inh | SNCA viab count | SNCA expr inhib | IP6K1 inh
Cc1cc(C)c(CNC(=O)c2cc(-c3ccnn3C)cc3c2OCCN3C)c(=O)[nH]1 | 35.5µM* | 0.9%[87.6 µM] | 18.0%[87.6 µM] | -20.5
COCC(=O)N[C@H]1C[C@H]2C(=O)NC[C@@H](CCC(=O)N3CCN(c4ccccn4)CC3)N2C1 | 25.1µM* | 5.6% | 19.3% | -8.6
O=C(NCCc1ccc(Cl)cc1)c1nc(-c2ccc(Cl)cc2)c2ccccn12 | 25.1µM* | 10.8% | 0.7% | 11.7
CC(C)NC(=O)c1cc(Br)cn2ccnc12 | 39.8µM* | 3.4%[87.6 µM] | 9.9%[87.6 µM] | 10.6
COc1cc(F)ccc1-c1ccc2c(n1)c(=O)ncn2Cc1ccccc1 | 35.5µM* | -7.9%[87.6 µM] | -2.0%[87.6 µM] | -6.4
CCc1cccc(NC(=O)c2cc3n(n2)CC(c2ccc4c(c2)OCO4)OC3)c1 (stereo not drawn) | u | u | 71.7% | -2.4
